# Key:
# Assay in all cases: DAPPL (digital affinity profiling via proximity ligation, sequencing); 10 mM Tris-HCl pH 7.5, 50 mM NaCl, 1 mM DTT, 4% glycerol, room temperature, 30 min; GST-TFs on glutathione beads, 16-mer random dsDNA library, 0.1% formaldehyde crosslink after washing; high values mean tight binding
# [1] = biological target: ETV5 (Homo sapiens, UniProt P41161 1-510); conditions: protein: recombinant; tags: N-terminal GST; dsDNA, one strand shown
# Outline: (§1)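 Pools of DNA-barcoded human transcription factors, expressed in yeast as GST fusions on glutathione beads and combined with a tag-only sample, were incubated with 200 nmole of a 16-mer random double-stranded DNA library. Incubation took 30 min at room temperature in Tris/NaCl/DTT/glycerol buffer and was followed by washing, 0.1% formaldehyde crosslinking, proximity ligation (BsaI/T4 ligase, 1 h, 37 °C), PCR amplification and sequencing on an Illumina NextSeq500. Binding signal is the ratio of a hexamer's read frequency for a factor to its frequency for the tag-only sample.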
# [2] = biological target: HSF1 (Homo sapiens, UniProt Q00613 1-529); conditions: protein: recombinant; tags: N-terminal GST; chain copies: 3; dsDNA, one strand shown
# Outline: as §1
# [3] = biological target: T1, SPIC (Homo sapiens, UniProt Q8N5J4 1-248); conditions: protein: recombinant; tags: N-terminal GST; dsDNA, one strand shown
# T1 sequence: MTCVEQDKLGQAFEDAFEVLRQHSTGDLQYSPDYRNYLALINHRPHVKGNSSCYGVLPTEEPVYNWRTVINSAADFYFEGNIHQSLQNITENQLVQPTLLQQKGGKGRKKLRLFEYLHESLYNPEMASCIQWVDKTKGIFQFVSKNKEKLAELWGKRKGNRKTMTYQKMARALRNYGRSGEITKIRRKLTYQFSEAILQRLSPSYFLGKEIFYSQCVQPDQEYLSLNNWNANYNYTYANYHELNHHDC
# Outline: as §1
# [4] = biological target: ELF4 (Homo sapiens, UniProt Q99607 1-663); conditions: protein: recombinant; tags: N-terminal GST; dsDNA, one strand shown
# Outline: as §1
# [5] = biological target: T2, ELK4 (Homo sapiens, UniProt P28324-2 1-405); conditions: protein: recombinant; tags: N-terminal GST; dsDNA, one strand shown
# T2 sequence: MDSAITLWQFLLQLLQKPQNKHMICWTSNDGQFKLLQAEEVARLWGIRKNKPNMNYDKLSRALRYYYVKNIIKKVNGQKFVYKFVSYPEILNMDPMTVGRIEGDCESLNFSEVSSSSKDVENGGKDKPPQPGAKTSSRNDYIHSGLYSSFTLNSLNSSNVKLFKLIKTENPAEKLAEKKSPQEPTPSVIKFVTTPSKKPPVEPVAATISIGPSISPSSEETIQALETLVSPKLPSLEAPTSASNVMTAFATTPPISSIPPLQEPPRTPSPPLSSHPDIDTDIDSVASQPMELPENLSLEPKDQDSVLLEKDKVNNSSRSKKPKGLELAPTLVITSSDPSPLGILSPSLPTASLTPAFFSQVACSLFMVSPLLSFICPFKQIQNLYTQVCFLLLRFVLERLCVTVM
# Outline: as §1
# [6] = biological target: T3, ETV2 (Homo sapiens, UniProt O00321 1-342); conditions: protein: recombinant; tags: N-terminal GST; dsDNA, one strand shown
# T3 sequence: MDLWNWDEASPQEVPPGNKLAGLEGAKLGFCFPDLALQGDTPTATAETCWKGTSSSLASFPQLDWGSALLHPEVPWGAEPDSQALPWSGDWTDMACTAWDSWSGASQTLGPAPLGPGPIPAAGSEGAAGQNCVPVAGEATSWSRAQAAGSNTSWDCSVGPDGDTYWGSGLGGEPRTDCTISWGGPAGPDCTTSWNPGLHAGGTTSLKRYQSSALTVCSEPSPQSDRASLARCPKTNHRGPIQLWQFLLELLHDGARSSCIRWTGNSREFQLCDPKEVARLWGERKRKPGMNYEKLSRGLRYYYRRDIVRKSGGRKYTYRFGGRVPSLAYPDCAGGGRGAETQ
# Outline: as §1
# [7] = biological target: T4, ELF3 (Homo sapiens, UniProt P78545 1-371); conditions: protein: recombinant; tags: N-terminal GST; dsDNA, one strand shown
# T4 sequence: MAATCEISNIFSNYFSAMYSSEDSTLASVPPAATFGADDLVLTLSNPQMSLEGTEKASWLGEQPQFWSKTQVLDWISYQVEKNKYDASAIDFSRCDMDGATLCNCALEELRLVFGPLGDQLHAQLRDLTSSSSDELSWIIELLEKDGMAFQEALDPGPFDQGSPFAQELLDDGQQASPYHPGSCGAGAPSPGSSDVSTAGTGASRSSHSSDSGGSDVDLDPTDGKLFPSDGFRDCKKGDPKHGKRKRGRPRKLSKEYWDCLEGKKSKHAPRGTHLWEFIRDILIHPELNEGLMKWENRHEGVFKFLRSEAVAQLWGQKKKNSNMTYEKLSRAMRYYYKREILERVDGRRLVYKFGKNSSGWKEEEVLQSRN
# Outline: as §1
# [8] = biological target: CRX (Homo sapiens, UniProt O43186 1-299); conditions: protein: recombinant; tags: N-terminal GST; dsDNA, one strand shown
# Outline: as §1
# [9] = biological target: ETV1 (Homo sapiens, UniProt P50549 1-477); conditions: protein: recombinant; tags: N-terminal GST; dsDNA, one strand shown
# Outline: as §1
# [10] = biological target: T5, ERF (Homo sapiens, UniProt P50548 1-548); conditions: protein: recombinant; tags: N-terminal GST; dsDNA, one strand shown
# T5 sequence: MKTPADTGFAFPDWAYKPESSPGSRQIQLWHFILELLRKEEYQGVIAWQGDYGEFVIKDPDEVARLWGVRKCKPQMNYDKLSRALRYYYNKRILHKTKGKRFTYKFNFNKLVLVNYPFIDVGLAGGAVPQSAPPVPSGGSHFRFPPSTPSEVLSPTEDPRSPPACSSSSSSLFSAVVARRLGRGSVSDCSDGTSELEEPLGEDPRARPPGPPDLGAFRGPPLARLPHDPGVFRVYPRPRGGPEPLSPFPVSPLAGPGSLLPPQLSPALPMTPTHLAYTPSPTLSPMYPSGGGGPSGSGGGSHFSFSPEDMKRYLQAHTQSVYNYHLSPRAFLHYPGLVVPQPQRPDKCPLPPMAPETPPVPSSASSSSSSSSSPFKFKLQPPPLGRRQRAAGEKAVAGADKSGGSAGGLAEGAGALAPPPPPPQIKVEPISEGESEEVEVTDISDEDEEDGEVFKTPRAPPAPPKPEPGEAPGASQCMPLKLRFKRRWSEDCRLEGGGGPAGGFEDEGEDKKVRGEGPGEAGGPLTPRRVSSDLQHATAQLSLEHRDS
# Outline: as §1
# [11] = biological target: T6, ETV3L (Homo sapiens, UniProt Q6ZN32 1-361); conditions: protein: recombinant; tags: N-terminal GST; dsDNA, one strand shown
# T6 sequence: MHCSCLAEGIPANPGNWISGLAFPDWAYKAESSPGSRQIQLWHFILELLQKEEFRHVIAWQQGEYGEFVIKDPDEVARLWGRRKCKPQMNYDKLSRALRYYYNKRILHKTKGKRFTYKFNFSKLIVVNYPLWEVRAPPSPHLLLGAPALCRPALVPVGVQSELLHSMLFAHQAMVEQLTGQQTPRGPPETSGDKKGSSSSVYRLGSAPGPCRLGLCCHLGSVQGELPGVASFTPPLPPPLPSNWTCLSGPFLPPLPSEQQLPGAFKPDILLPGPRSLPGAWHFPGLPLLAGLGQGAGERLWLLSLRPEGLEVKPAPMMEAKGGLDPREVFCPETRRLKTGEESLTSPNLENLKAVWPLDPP
# Outline: as §1
# [12] = biological target: T7, ETS2 (Homo sapiens, UniProt P15036 1-469); conditions: protein: recombinant; tags: N-terminal GST; dsDNA, one strand shown
# T7 sequence: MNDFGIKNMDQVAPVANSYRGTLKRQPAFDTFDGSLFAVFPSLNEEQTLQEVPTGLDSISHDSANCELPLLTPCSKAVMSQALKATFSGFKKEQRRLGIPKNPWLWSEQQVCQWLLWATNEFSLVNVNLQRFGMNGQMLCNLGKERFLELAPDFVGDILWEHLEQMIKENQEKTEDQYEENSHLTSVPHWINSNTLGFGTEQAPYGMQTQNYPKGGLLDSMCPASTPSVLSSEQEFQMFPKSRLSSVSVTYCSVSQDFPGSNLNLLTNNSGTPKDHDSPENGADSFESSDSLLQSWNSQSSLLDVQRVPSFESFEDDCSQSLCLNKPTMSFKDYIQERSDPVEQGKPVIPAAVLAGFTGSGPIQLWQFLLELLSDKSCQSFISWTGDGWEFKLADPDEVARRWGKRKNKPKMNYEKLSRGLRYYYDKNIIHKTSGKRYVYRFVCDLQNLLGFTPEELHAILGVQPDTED
# Outline: as §1
# [13] = biological target: T8, SPDEF (Homo sapiens, UniProt O95238 1-335); conditions: protein: recombinant; tags: N-terminal GST; dsDNA, one strand shown
# T8 sequence: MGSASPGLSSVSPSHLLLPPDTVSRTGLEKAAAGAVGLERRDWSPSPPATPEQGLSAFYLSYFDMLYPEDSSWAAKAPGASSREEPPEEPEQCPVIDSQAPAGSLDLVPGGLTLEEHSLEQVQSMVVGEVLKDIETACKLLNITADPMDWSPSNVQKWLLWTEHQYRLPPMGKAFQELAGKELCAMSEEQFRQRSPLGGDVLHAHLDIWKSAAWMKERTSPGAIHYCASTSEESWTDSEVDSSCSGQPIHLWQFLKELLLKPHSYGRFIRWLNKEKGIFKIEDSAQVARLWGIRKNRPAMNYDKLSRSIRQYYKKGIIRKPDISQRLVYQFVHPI
# Outline: as §1
# [14] = biological target: T9, ETV7 (Homo sapiens, UniProt Q9Y603 1-341); conditions: protein: recombinant; tags: N-terminal GST; dsDNA, one strand shown
# T9 sequence: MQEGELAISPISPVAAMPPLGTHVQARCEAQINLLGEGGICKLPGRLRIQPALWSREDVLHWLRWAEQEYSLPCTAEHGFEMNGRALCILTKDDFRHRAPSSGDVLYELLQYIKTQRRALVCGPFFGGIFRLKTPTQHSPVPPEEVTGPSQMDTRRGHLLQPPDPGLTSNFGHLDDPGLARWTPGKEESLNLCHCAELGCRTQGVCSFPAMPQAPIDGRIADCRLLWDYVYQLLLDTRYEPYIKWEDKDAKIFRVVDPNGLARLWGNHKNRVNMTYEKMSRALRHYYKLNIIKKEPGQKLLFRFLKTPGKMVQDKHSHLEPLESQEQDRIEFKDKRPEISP
# Outline: as §1
# [15] = biological target: T10, ELF5 (Homo sapiens, UniProt Q9UKW6-2 1-255); conditions: protein: recombinant; tags: N-terminal GST; dsDNA, one strand shown
# T10 sequence: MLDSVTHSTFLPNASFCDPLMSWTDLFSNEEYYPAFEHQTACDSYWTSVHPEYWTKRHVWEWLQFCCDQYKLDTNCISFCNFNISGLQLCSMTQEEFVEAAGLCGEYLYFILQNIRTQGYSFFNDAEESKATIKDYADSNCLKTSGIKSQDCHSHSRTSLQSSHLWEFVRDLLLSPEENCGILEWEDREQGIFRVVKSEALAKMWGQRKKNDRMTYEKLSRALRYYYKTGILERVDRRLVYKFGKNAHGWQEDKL
# Outline: as §1
# [16] = biological target: T11, ETV3 (Homo sapiens, UniProt P41162-2 1-143); conditions: protein: recombinant; tags: N-terminal GST; dsDNA, one strand shown
# T11 sequence: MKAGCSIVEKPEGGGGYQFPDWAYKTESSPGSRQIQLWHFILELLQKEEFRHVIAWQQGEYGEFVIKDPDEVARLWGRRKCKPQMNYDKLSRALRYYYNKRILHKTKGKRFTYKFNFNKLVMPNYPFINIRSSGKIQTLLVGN
# Outline: as §1
# [17] = biological target: ETV6 (Homo sapiens, UniProt P41212 1-452); conditions: protein: recombinant; tags: N-terminal GST; dsDNA, one strand shown
# Outline: as §1
# HSF1, sequence (Q00613 whole entry): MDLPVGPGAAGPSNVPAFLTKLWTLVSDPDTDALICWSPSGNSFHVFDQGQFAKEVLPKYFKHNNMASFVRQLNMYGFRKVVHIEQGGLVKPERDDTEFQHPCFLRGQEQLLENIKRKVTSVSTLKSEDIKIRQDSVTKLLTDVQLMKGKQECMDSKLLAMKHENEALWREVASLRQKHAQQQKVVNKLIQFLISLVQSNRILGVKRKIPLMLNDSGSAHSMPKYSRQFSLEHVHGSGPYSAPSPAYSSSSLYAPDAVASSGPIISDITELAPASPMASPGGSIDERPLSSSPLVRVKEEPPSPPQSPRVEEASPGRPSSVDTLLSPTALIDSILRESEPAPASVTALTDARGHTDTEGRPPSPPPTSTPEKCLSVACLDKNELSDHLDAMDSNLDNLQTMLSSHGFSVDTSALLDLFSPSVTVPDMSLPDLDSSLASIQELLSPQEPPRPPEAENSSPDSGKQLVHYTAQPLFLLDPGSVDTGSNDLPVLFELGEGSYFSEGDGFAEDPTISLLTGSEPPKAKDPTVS
# ELF4, sequence (Q99607 whole entry): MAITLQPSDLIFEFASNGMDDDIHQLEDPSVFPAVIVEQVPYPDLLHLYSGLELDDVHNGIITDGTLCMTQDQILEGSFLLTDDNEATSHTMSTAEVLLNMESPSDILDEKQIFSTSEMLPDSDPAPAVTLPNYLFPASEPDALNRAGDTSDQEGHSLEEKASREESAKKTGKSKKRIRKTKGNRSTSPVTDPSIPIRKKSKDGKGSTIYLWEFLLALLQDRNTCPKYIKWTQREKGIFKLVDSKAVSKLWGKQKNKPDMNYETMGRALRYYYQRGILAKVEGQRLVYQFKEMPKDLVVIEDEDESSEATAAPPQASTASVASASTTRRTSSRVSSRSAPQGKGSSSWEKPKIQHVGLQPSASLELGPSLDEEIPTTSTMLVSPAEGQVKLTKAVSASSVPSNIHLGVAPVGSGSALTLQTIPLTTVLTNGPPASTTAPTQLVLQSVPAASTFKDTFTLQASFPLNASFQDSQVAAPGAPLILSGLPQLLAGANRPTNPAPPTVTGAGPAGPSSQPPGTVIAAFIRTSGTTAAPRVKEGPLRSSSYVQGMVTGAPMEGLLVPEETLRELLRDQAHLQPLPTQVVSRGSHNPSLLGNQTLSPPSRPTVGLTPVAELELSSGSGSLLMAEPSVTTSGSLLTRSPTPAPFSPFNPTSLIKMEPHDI
# CRX, sequence (O43186 whole entry): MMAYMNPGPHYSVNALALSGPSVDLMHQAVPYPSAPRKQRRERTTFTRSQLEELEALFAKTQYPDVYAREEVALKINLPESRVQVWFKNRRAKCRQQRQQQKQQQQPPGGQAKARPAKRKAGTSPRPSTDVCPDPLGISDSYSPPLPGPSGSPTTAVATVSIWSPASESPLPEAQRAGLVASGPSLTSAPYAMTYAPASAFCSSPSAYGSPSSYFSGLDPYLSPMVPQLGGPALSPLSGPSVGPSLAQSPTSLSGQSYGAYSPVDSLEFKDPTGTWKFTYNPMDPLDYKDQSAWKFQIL
# ETV1, sequence (P50549 whole entry): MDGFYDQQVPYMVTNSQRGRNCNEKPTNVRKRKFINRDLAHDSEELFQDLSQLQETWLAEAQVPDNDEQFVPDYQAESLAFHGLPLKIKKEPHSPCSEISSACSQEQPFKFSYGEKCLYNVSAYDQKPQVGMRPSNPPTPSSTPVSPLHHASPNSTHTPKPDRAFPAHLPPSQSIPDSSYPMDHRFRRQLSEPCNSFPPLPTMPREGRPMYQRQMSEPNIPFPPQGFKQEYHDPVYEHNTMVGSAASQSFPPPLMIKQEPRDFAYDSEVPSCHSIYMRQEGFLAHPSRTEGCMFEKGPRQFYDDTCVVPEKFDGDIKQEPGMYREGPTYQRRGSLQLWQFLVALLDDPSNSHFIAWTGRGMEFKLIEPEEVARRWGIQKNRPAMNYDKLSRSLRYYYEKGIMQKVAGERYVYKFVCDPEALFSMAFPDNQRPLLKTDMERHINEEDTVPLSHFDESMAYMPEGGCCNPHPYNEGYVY
# ETV5, sequence (P41161 whole entry, the tested form may be a part): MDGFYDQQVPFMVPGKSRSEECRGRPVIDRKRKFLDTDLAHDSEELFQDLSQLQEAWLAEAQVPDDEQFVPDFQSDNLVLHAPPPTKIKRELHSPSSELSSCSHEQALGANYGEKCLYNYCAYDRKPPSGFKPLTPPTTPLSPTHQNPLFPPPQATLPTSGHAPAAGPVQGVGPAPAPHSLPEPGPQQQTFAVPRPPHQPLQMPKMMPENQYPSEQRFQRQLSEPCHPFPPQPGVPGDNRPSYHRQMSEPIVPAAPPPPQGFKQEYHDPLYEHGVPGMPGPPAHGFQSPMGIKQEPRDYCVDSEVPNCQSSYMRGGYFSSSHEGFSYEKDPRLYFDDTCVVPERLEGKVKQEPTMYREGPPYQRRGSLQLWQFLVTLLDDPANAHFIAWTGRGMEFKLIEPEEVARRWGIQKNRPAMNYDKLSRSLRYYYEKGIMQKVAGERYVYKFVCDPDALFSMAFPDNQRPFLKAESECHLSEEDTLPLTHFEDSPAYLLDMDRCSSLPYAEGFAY
# ETV6, sequence (P41212 whole entry): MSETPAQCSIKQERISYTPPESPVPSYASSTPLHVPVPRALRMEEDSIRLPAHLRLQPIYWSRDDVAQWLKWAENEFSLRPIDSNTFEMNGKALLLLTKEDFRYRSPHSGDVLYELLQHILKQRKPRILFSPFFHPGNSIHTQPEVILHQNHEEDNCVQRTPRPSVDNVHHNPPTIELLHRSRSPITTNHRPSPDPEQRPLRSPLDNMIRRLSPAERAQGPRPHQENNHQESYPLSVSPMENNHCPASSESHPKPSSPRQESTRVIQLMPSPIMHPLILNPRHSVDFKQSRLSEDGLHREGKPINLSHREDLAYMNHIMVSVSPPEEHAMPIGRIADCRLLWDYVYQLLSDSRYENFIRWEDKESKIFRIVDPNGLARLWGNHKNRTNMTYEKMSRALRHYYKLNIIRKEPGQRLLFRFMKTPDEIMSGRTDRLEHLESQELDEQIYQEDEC
sequence,measurement,setting,value
CTATTA,binding signal,[1],"1.14 fold enrichment (6-mer frequency, TF over GST control)"
same,binding signal,[2],"1.3 fold enrichment (6-mer frequency, TF over GST control)"
same,binding signal,[3],"1.07 fold enrichment (6-mer frequency, TF over GST control)"
same,binding signal,[4],"1.14 fold enrichment (6-mer frequency, TF over GST control)"
same,binding signal,[5],"1.09 fold enrichment (6-mer frequency, TF over GST control)"
same,binding signal,[6],"1.13 fold enrichment (6-mer frequency, TF over GST control)"
same,binding signal,[7],"1.03 fold enrichment (6-mer frequency, TF over GST control)"
same,binding signal,[8],"1.76 fold enrichment (6-mer frequency, TF over GST control)"
same,binding signal,[9],"1.14 fold enrichment (6-mer frequency, TF over GST control)"
same,binding signal,[10],"1.08 fold enrichment (6-mer frequency, TF over GST control)"
same,binding signal,[11],"1.11 fold enrichment (6-mer frequency, TF over GST control)"
same,binding signal,[12],"1.14 fold enrichment (6-mer frequency, TF over GST control)"
same,binding signal,[13],"1.07 fold enrichment (6-mer frequency, TF over GST control)"
same,binding signal,[14],"1.07 fold enrichment (6-mer frequency, TF over GST control)"
same,binding signal,[15],"1.1 fold enrichment (6-mer frequency, TF over GST control)"
same,binding signal,[16],"1.05 fold enrichment (6-mer frequency, TF over GST control)"
same,binding signal,[17],"1.14 fold enrichment (6-mer frequency, TF over GST control)"
